Reference: the supplement of paper PMC3334620
The full ranking holds about 33,000 sequences; the median of “E-score (-0.5 to 0.5)” is about -0.0059, and the highest 2% start at about 0.26. For the sample, the highest values were picked, then their nearest neighbours and some sequences at random.

molecular target: T1, Cin5 (UniProt P40917); experiment: PBM E-score (8-mer binding enrichment) (E-score (-0.5 to 0.5)); higher = stronger / more preferred TF binding; conditions: protein concentration: 100 nM; construct: GST-full length
T1 sequence: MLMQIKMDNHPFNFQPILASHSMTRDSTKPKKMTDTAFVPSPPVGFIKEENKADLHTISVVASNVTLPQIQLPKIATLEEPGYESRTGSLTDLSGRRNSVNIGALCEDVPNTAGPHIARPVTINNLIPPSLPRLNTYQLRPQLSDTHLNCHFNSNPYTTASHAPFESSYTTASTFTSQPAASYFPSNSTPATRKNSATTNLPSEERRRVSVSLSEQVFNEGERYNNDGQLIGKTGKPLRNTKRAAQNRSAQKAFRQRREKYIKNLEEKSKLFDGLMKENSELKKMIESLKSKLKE
Procedure: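 Universal 'all 10-mer' protein binding microarrays (Agilent AMADID 015681) probed with GST-tagged S. cerevisiae TFs (full-length or DBD) made by in vitro transcription/translation (PURExpress), about 100-200 nM. Bound TF was detected with fluorescent anti-GST. Each ungapped 8-mer (which stands for itself and its reverse complement) is scored by the PBM enrichment score (E-score), a modified Wilcoxon-Mann-Whitney statistic from -0.5 to +0.5, computed with the Universal PBM Analysis Suite. Scale: above 0.35 generally sequence-specific binding.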

Row | Sequence | PBM E-score
1 | AAATAATC | 0.17
2 | AGGGTCGA | -0.084
3 | ATCGAGTC | 0.0696
4 | AGCGGGCG | -0.0666
5 | GAGTCGAC | 0.063
6 | CGATTACG | 0.389
7 | ACAACTTC | 0.296
8 | GCAATGCA | -0.053
9 | AATACATA | 0.278
10 | CATGGCGA | -0.0534
11 | AAGTAATA | 0.247
12 | GATAATTA | 0.218
13 | CGTTTCTA | -0.00786
14 | TCAGTGGA | -0.093
15 | ATCCCGCG | 0.258
16 | ACGGCCGA | 0.0311
17 | GTAACCCA | 0.234
18 | GTAAAAGA | 0.0603
19 | GCATCATA | 0.0947
20 | CCCGTTCA | -0.0227
21 | CATGCTTA | 0.259
22 | AGTTCGGC | -0.0604
23 | GTGAGGAA | -0.138
24 | CTAGCCGC | 0.0223
25 | GTTACCAA | 0.0591

Row | Sequence | PBM E-score
26 | CTAAATTC | 0.0709
27 | ATAAATAT | 0.226
28 | CTATATTC | 0.0546
29 | AGACAGAC | 0.192
30 | CTATAGTC | -0.063
31 | TAATCATA | 0.326
32 | ATAAGCAC | 0.175
33 | GTCACACA | 0.0464
34 | AAACCAAT | 0.188
35 | TATCATAA | 0.272
36 | CAATATAA | 0.295
37 | GTTACAAA | 0.184
38 | GTCGCGAA | -0.0343
39 | AACTTTAT | 0.123
40 | ATGATGTA | 0.305
41 | AAAGATAC | 0.186
42 | CCGTAATA | 0.203
43 | AACTCCCT | -0.142
44 | CCGGAGTC | 0.014
45 | TCACGTAA | 0.322
46 | CACTGCAG | -0.0359
47 | CTACATAA | 0.0697
48 | AGTATTCC | 0.225
49 | GGAGGGGA | -0.0844
50 | ATTACGAA | 0.295

Row | Sequence | PBM E-score
51 | ATATCGCC | 0.0352
52 | ATGTGGTG | 0.114
53 | GACCACTA | 0.171
54 | AATTATCC | 0.133
55 | ACCGGCGC | 0.0762
56 | AACAAGTT | 0.0368
57 | ATACAACG | 0.174
58 | ATGTATCG | 0.232
59 | AGTTCCGA | 0.123
60 | ATGTAATG | 0.193
61 | ATAATTAC | 0.365
62 | ATTCCGAG | 0.182
63 | GCAGGAGC | -0.285
64 | AATTAGAG | 0.146
65 | CGTGAAAG | -0.0748
66 | CCATCATA | 0.05
67 | GTTCGTAA | 0.153
68 | ATATTAAT | 0.362
69 | AAATCCAG | 0.13
70 | ATGACGCA | 0.195
71 | CGGGATTA | 0.294
72 | ACTTTGAG | -0.126
73 | ATGTATTA | 0.233
74 | CATTTATC | 0.0882
75 | GCCTCCGC | -0.203

Row | Sequence | PBM E-score
76 | CTTATATA | 0.348
77 | CATTACGC | 0.0481
78 | CTATAACA | -0.122
79 | CTGCCCAG | -0.249
80 | CTTGAATA | 0.0347
81 | TTCTCAAA | 0.15
82 | AGCTTATC | 0.204
83 | ATTAGTAA | 0.387
84 | CAAACTAA | 0.266
85 | GAAACGCC | 0.114
86 | TAATACAA | 0.232
87 | ATACTAAG | 0.012
88 | CGCATCGA | 0.182
89 | CGTGATTA | 0.273
90 | AAGCTTAT | 0.231
91 | GAATATCA | 0.174
92 | ATCAAGCA | 0.114
93 | CACGCGAC | -0.0294
94 | AGTATAAG | 0.239
95 | GTAGCTTA | 0.279
96 | GACCAGTC | -0.195
97 | CACGGGTA | -0.0916
98 | GACAGACA | 0.16
99 | GGTAATGA | 0.153
100 | AGTAATGG | 0.162

Row | Sequence | PBM E-score
101 | AATCATCA | 0.229
102 | ATTATCCC | 0.151
103 | ACCATTCA | 0.0437
104 | CAATCCCG | 0.259
105 | CCCAGAAG | -0.167
106 | AGATACAT | 0.171
107 | TCGAAGAA | 0.014
108 | CTTATTTC | 0.238
109 | AACAGTCA | -0.041
110 | ATTTCTCA | 0.0803
111 | ACAATACC | 0.278
112 | ACAGGGAT | 0.0409
113 | ATGTAATC | 0.383
114 | AAGCCTGG | -0.072
115 | CAATCGCA | 0.13
116 | GAAGTCCA | -0.133
117 | ATGTTGTG | 0.151
118 | AACATAAG | 0.328
119 | CAATTATA | 0.126
120 | AGACACCT | -0.048
121 | AGTGAGTA | 0.284
122 | CGTATTAA | 0.106
123 | AATTACAT | 0.322
124 | CCCAGTTC | 0.175
125 | TACCACCA | -0.0388

Row | Sequence | PBM E-score
126 | ATCCGGAT | 0.259
127 | GGGAAATA | 0.0795
128 | TACTAATA | 0.193
129 | ATAACGAA | 0.294
130 | ACCAGATC | -0.0659
131 | ATATCCCC | 0.0837
132 | CTTTATAA | -0.0352
133 | ATGATAGA | -0.0131
134 | GCTATATA | 0.153
135 | CCTGGACG | -0.179
136 | AGTAATCA | 0.312
137 | ACTACCAC | 0.017
138 | CTTATGTA | 0.361
139 | CCCCTCTC | -0.318
140 | CTAAATAA | 0.0261
141 | ATTTAGTC | 0.0988
142 | CCATGTAG | -0.00831
143 | ATTAATGG | 0.156
144 | ATCGGAAT | 0.151
145 | ACACGTAC | -0.0415
146 | CCTTAACG | -0.0146
147 | TGATTACA | 0.301
148 | ACTTCGCC | 0.0471
149 | ACGAACGG | 0.0374
150 | AGGTAAGG | 0.0286

Row | Sequence | PBM E-score
151 | TAATATGA | 0.262
152 | CATTACGA | 0.127
153 | GTTTTATA | 0.148
154 | TAATGGTA | -0.00375
155 | ATATCGAA | 0.221
156 | CCATTGAG | 0.00119
157 | ATACTCAG | 0.258
158 | ATGATAGG | -0.0261
159 | AGCTTATG | 0.296
160 | ATTGAATC | -0.0743
161 | CCACTTAA | 0.0597
162 | ATGATGAA | 0.258
163 | CTACAAAC | 0.043
164 | ATAATCCA | 0.225
165 | CTAATCAC | 0.248
166 | TCATTAAA | 0.353
167 | GATAATAA | 0.199
168 | GACAGTCA | -0.165
169 | ACCATACC | -0.0386
170 | GTCAGCAA | 0.267
171 | CCATAAGC | 0.215
172 | AAGCTAGA | -0.0103
173 | CGCTTACC | 0.15
174 | ATTATGTA | 0.42
175 | CTGCGAGA | -0.332

Row | Sequence | PBM E-score
176 | ACGATTGC | 0.153
177 | CTGGACCA | -0.148
178 | CACTGTAC | -0.0867
179 | ATATTTGC | 0.209
180 | CAAGGAGG | 0.00169
181 | AATATAGG | 0.317
182 | GCGATAGA | 0.0484
183 | GCATTCGC | -0.157
184 | CTTGAGCC | -0.241
185 | CGGGCGTA | -0.132
186 | AGGATCCA | -0.0524
187 | GATGTCAA | 0.0458
188 | AAGGATAG | 0.0333
189 | GTACGTAC | -0.00455
190 | ATGAATAG | 0.148
191 | TCCTTACA | -0.021
192 | CAATATAG | 0.225
193 | GCTCTACC | -0.288
194 | CTATTACA | 0.181
195 | AATTCGCG | 0.0954
196 | TGATGGCA | -0.112
197 | CAAGCGCA | 0.323
198 | GAATGATA | 0.291
199 | ACAGCCAG | -0.0281
200 | ATGACTAA | 0.235

Row | Sequence | PBM E-score
201 | GTTACGGA | -0.122
202 | ATAATAAC | 0.206
203 | GTACCGGA | -0.00967
204 | CCCGAGTA | 0.15
205 | CCATATTA | 0.169
206 | GCCCACCC | 0.191
207 | CTAGTGAC | -0.0966
208 | GCTCTTCA | -0.157
209 | ACTATTCG | 0.224
210 | ATCCGACG | 0.0285
211 | AGTCTGGA | 0.041
212 | AAGTTGCC | -0.0351
213 | TAAGCGAA | 0.275
214 | ATTATGTG | 0.345
215 | AACCGTGA | -0.0786
216 | GAAGCGAA | -0.0046
217 | AAGGGGAG | -0.252
218 | CGGTAAGC | 0.114
219 | TATTACGA | 0.257
